The record followed here is PubChem BioAssay (NCI).

Compounds without any hit were thinned out: in the full panel of roughly 83,000, 20% have a hit.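 Testing used 96-well plates and a 48-hour single-concentration exposure. Example: -40 means 40% of the starting cells died.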 Unmarked numbers belong to inactive results. The source made the active and inactive calls. The calls were made as follows: active = growth percent below 10; inactive = the rest.

Test systems include NCI-H23 lung; NCI-H226 lung; NCI-H322M lung; HOP-62 NSCLC; NCI-H460 lung; HOP-92 NSCLC; NCI-H522 lung; 786-0 renal; COLO 205 colon; DU-145 prostate; K-562 leukemia; MALME-3M melanoma; MDA-MB-231 breast; RXF 393 renal; SF-268 CNS; SF-295 CNS; UACC-257 melanoma; M14 melanoma; A549/ATCC NSCLC; SF-539 CNS.
Common to all, as to assay: NCI-60 one-dose screen, 48 h (100 = growth as untreated, 0 = no growth, -100 = all killed)
Common to all, as to conditions: 10 µM unless noted

In the case of `COc1ccc(C2=CC(c3cc(OC)c(OC)c(OC)c3)NC(=O)N2)cc1OC` (stereo not drawn), the growth with NCI-H23 lung is 27.3%; in the assay with NCI-H226 lung, 64.3%; in the assay with NCI-H322M lung, -9.67% (active); with HOP-62 NSCLC it was 32.6%; in the assay on NCI-H460 lung, 1.25% (active); in the assay on HOP-92 NSCLC, 6.24% (active). The growth in the assay with NCI-H522 lung is -8.71% (active); in the assay on 786-0 renal, 27.9%; with COLO 205 colon, -24.1% (active); in the assay on DU-145 prostate, -17.1% (active); with K-562 leukemia, 10.6%; with MALME-3M melanoma, 11.2%. Also, the growth in the assay on MDA-MB-231 breast was 21.8%; with RXF 393 renal, 0.616% (active); in the assay with SF-268 CNS it was 32.2%; in the assay with SF-295 CNS, 6.53% (active); with UACC-257 melanoma it was 57.2%; in the assay on M14 melanoma it was 17.2%.

In the case of `O=S(=O)(CC(O)(c1ccccc1)c1ccccc1)CC(O)(c1ccccc1)c1ccccc1`, the growth is 88.3% in the assay on NCI-H23 lung; 84.1% with NCI-H226 lung; 59.3% in the assay with NCI-H322M lung; 68.8% in the assay on HOP-62 NSCLC; 86.7% in the assay on HOP-92 NSCLC; 108% with NCI-H522 lung. Also, the growth in the assay on A549/ATCC NSCLC was 94.1%; in the assay with 786-0 renal it was 90.2%; with COLO 205 colon, 90.2%; with DU-145 prostate, 74.6%; in the assay with K-562 leukemia it was 75.8%; in the assay on MALME-3M melanoma, 61.8%. The growth is 71.2% with MDA-MB-231 breast; 93.4% in the assay on RXF 393 renal; 85.3% in the assay on SF-268 CNS; 74.8% with SF-295 CNS; 2.42% (active) in the assay on SF-539 CNS; 102% with UACC-257 melanoma. For the same molecule, in the assay with M14 melanoma, the growth was 95.2%.

For the molecule `O=[N+]([O-])c1ccc(OCCCOc2ccccc2)cc1`, the growth was 102% in the assay on NCI-H23 lung; 113% in the assay on NCI-H226 lung; 101% in the assay on NCI-H322M lung; 96.9% in the assay with HOP-62 NSCLC; 108% with NCI-H460 lung; 121% with HOP-92 NSCLC. The growth in the assay on NCI-H522 lung was 86.3%; in the assay with 786-0 renal it was 98.7%; with COLO 205 colon, 118%; with DU-145 prostate it was 108%; in the assay with K-562 leukemia it was 99%; with MALME-3M melanoma, 110%. Also, the growth in the assay with MDA-MB-231 breast was 104%; with RXF 393 renal, 116%; in the assay on SF-268 CNS it was 106%; in the assay with SF-539 CNS it was 110%; with UACC-257 melanoma, 100%; in the assay on M14 melanoma, 114%.

For `C=C1c2nc3ccccc3n2C=C(c2ccc(Cl)cc2)N1Cc1ccccc1`, the growth with NCI-H23 lung was 73.4%; in the assay on NCI-H226 lung, 76.9%; with NCI-H322M lung it was 96%; in the assay with HOP-62 NSCLC, 106%; in the assay on HOP-92 NSCLC, 73.6%; in the assay with NCI-H522 lung it was 66.3%. Also, the growth in the assay with A549/ATCC NSCLC is 70.6%; in the assay with 786-0 renal, 89.5%; in the assay with COLO 205 colon, 105%; in the assay on DU-145 prostate, 103%; in the assay on K-562 leukemia, 59.1%; with MALME-3M melanoma, 94.5%. In addition, the growth with MDA-MB-231 breast is 85.4%; in the assay on RXF 393 renal, 65.7%; in the assay on SF-268 CNS, 90.3%; in the assay on SF-295 CNS, 89.8%; in the assay on SF-539 CNS it was 96.4%; in the assay with UACC-257 melanoma, 75.4%. Moreover, the growth in the assay on M14 melanoma is 85.2%.

Regarding `Clc1cc2c(nn1)Nc1ccccc1S2`, the growth with NCI-H23 lung is 94.7%; in the assay with NCI-H226 lung, 104%; with NCI-H322M lung, 97.8%; in the assay with HOP-62 NSCLC it was 97.5%; in the assay with NCI-H460 lung, 99.2%; with HOP-92 NSCLC it was 83.6%. Moreover, the growth with NCI-H522 lung is 56.5%; in the assay with 786-0 renal it was 99.3%; with COLO 205 colon it was 116%; in the assay with DU-145 prostate it was 109%; in the assay with K-562 leukemia it was 98.2%; in the assay on MALME-3M melanoma, 103%. Also, the growth is 114% in the assay with MDA-MB-231 breast; 102% in the assay on SF-268 CNS; 108% in the assay with SF-295 CNS; 89% with SF-539 CNS; 73.5% in the assay with UACC-257 melanoma; 107% in the assay with M14 melanoma.

With `COC(=O)c1cccc2c1N(C)c1c(cccc1C(=O)OC)CC2`, the growth was 104% in the assay with NCI-H23 lung; 112% in the assay with NCI-H226 lung; 111% in the assay on NCI-H322M lung; 107% in the assay with HOP-62 NSCLC; 96.4% in the assay on HOP-92 NSCLC; 96.1% with NCI-H522 lung. Besides, the growth was 112% in the assay with A549/ATCC NSCLC; 108% in the assay with 786-0 renal; 102% in the assay on COLO 205 colon; 107% with DU-145 prostate; 121% in the assay on K-562 leukemia; 115% in the assay with MALME-3M melanoma. Further, the growth in the assay with MDA-MB-231 breast is 111%; with RXF 393 renal it was 124%; with SF-268 CNS, 98.8%; in the assay on SF-295 CNS, 104%; in the assay on SF-539 CNS, 106%; in the assay on UACC-257 melanoma, 121%. The growth in the assay on M14 melanoma is 104%.

On to `O=C(N/N=C/C=C\c1ccccc1)C(=O)N/N=C/C=C/c1ccccc1`, for which the growth was 103% with NCI-H23 lung; 111% in the assay on NCI-H226 lung; 123% in the assay on NCI-H322M lung; 107% in the assay on HOP-62 NSCLC; 115% with HOP-92 NSCLC; 124% in the assay with NCI-H522 lung. Moreover, the growth in the assay with A549/ATCC NSCLC was 109%; in the assay with 786-0 renal, 104%; in the assay with COLO 205 colon it was 122%; in the assay on DU-145 prostate, 112%; in the assay with K-562 leukemia it was 113%; with MALME-3M melanoma, 117%. The growth in the assay on MDA-MB-231 breast was 111%; in the assay on RXF 393 renal it was 127%; with SF-268 CNS, 105%; in the assay on SF-295 CNS it was 104%; in the assay on SF-539 CNS it was 114%; with UACC-257 melanoma, 106%. Besides, the growth with M14 melanoma was 107%.

In the case of `CCO/C=N/C1=C(C#N)C(c2ccc(Cl)cc2)c2c(c3ccc(C)cc3[nH]c2=O)O1` (stereo not drawn), the growth with NCI-H23 lung is 85.4%; in the assay on NCI-H226 lung, 78.9%; with NCI-H322M lung, 88%; in the assay on HOP-62 NSCLC, 70.7%; in the assay on HOP-92 NSCLC it was 50.7%; with NCI-H522 lung, 74.2%. Besides, the growth with A549/ATCC NSCLC is 90.2%; in the assay on COLO 205 colon, 96.1%; with DU-145 prostate, 103%; in the assay on K-562 leukemia, 88.1%; with MALME-3M melanoma it was 81.8%; in the assay with MDA-MB-231 breast it was 59.6%. The growth in the assay on RXF 393 renal was 73.9%; in the assay with SF-268 CNS, 90.7%; with SF-295 CNS, 89.6%; in the assay with SF-539 CNS, 75.9%; in the assay on UACC-257 melanoma it was 97.2%; in the assay with M14 melanoma, 87.1%.
